aSyn 5UTR act = Activators working through SNCA 5'UTR binding (MLPCN) | alpha-synuclein 5'UTR reporter, activators screen | 7.1% of 300,000 active | activity score, % (tested at 7.5 µM), hits read low; in the data active means activity score below about -60%
An asterisk follows results filed as active. These entries were drawn from the full list.

SMILES | aSyn 5UTR act
O=C(O)c1ccc(N/N=C/c2ccc3nccnc3c2)cc1 | 94
COc1cccc(NS(=O)(=O)NC(=O)c2cn(C)c3ccccc23)c1 | -69*
CCC(Oc1ccccc1)C(=O)Nc1nc2ccccc2[nH]1 (stereo unspecified) | -66*
CCc1ccc(NC(=O)c2cnc(SC)nc2C)cc1 | -93*
CCOc1ccccc1CNC(=O)c1cc2oc3ccccc3c2n1CC | 66
COc1ccc(C(=O)O/N=C(\N)c2ccc(OC)c(OC)c2)cc1 | -139*
O=C(NC(=S)Nc1ccc2c(c1)C(=O)c1ccccc1C2=O)c1ccc(F)cc1 | -141*
CCN1C/C(=C/c2ccc(N3CCOCC3)cc2)C(=O)/C(=C/c2ccc(N3CCOCC3)cc2)C1 | -412*
Cc1ccc(OC(=O)c2sc3ncn(C)c(=O)c3c2C)cc1 | -120*
CC(C)(C)c1cc(CCC(=O)NNC(=S)NC(=O)c2ccccc2)cc(C(C)(C)C)c1O | 66
Cn1cccc1/C=C1\CCC/C(=C\c2cccn2C)C1=O | -154*
COc1ccc(COC(=O)c2cc([N+](=O)[O-])ccc2N2CCOCC2)cc1F | 68
Cc1nc2c(-c3ccccc3)cnn2c(N2CCOCC2)c1C | -191*
CCCC(=O)Nc1ccc2oc(-c3cccnc3)nc2c1 | -80*
CC(=O)CCSc1ncnc2sc(-c3ccccc3)cc12 | -174*
Cc1ccc2c(c1)C1CN(C)CCC1N2C(=O)Nc1ccc(Cl)cc1 (stereo unspecified) | -66*
COc1cc(Cl)c(C)cc1NC(=O)c1cccc(OC)c1OC | -137*
CCOC(=O)Cc1csc(NC(=O)c2ccco2)n1 | -162*
O=C(NCCCO)c1cc2c(cn1)[nH]c1ccccc12 | -104*
CSc1ccccc1-c1nnc(-c2ccc(Cl)cc2Cl)o1 | -109*
O=C(Nc1cc(C(F)(F)F)ccc1Cl)C(Sc1nnc(-c2cccs2)o1)c1ccccc1 (stereo unspecified) | -109*
Oc1ccc(C2=NNC(=NCc3ccc4c(c3)OCO4)SC2)c(O)c1 | -87*
O=S1(=O)N=C(Nc2ccc(N3CCOCC3)c(Cl)c2)c2ccccc21 | -193*
Nc1nc(SCC(=O)Nc2ccc(OCc3ccccc3)cc2)n[nH]1 | -84*
Cc1ccc(C2/C(=C(/O)c3cnn(-c4ccccc4)c3C)C(=O)C(=O)N2CCN2CCOCC2)o1 (stereo unspecified) | -121*
SMILES | aSyn 5UTR act
Cc1ccc(N(C)/N=C/c2ccc(Cl)cc2Cl)nn1 | -92*
COc1ccc(-c2cc(C(=O)NC(C)C)no2)cc1 | -71*
Cc1ccccc1NC(=S)c1nc2ccccc2[nH]1 | -145*
COCCN(CCOC)S(=O)(=O)c1ccc(C(=O)Nc2sc3c(c2C(N)=O)CCCCC3)cc1 | -107*
C[C@@H]1[C@@H](Sc2ccccc2)CC(=O)O[C@@H]1c1ccc(-c2ccccc2)cc1 | -182*
O=C(Nc1cccc([N+](=O)[O-])c1)c1ccc2c(c1)OCCO2 | -124*
COc1ccc2nc3cc(Cl)ccc3c(Nc3cc(CN4CCCC4)c(O)c(CN4CCCC4)c3)c2n1 | 104
COc1ccc(Nc2ncnc3c2oc2ccccc23)cc1 | -160*
Cn1cccc1C(=O)C(=O)Nc1ccccc1C(F)(F)F | -130*
CCCC(=O)Nc1cc(C)c2c(=O)oc3ccccc3c2n1 | -74*
N/C(Cc1cccs1)=N\OC(=O)COc1ccc(Cl)cc1Cl | -154*
O=C(NCC1CCCO1)c1sc2cc(Cl)ccc2c1Cl (stereo unspecified) | -124*
Cc1ccc(/C(N)=N/OC(=O)CSc2ccccc2)cc1 | -185*
COc1ccc(C(=O)C(CCC(CNC(C)(C)C)C(=O)c2ccc(OC)cc2)CNC(C)(C)C)cc1 (stereo unspecified) | 65
COc1ccc(/C(N)=N/OC(=O)Cc2cccs2)cc1 | -129*
Cc1nc(-c2ccc(NC(=O)c3ccco3)cc2)cs1 | 57
O=C(N/N=C/c1cccs1)c1ccccn1 | -79*
Cc1ccc(N2C(=O)c3cccc4c([N+](=O)[O-])ccc(c34)C2=O)c2cccnc12 | 56
CCOC(=O)c1cc2c(s1)-c1ccccc1CC2 | -97*
COc1ccc(/C=C/c2nc3ccccc3c(=O)o2)cc1 | 102
Cc1cc(=O)n2nc(-c3ccccc3)sc2n1 | -99*
COc1ccc(N/C=C\C(=O)c2ccc(Br)cc2)cc1OC | -108*
O=C1N(Cc2ccc(F)cc2)CCN1c1ccc(F)cc1 | -81*
O=C(/C=C/c1cccs1)Nc1nc(-c2ccccc2)cs1 | -246*
C#CCn1c(C)cc(C)c(S(=O)(=O)c2ccccc2)c1=O | -73*
SMILES | aSyn 5UTR act
O=C1c2ccccc2C(=O)N1CCSc1ccccc1 | -191*
O=C(c1cnn(-c2ccccc2)c1)c1ccc2ccccc2c1O | -119*
[O-]/C(=C(\C(=S)Nc1ccc(SC(F)F)cc1)[n+]1ccccc1)c1ccc(Cl)cc1Cl | -72*
COc1c(OC(C)=O)ccc(/C=C/c2ccc3cccc(OC)c3n2)c1[N+](=O)[O-] | -146*
O=C(C[n+]1cc(-c2ccc(F)cc2)n2c1CCC2)c1cccs1 | -144*
O=C(Nc1ccccc1)N(C1=NCCCCS1)c1cccc2ccccc12 | -85*
Cc1ccc(-c2nc3c(=O)n(C)c4ccccc4c3o2)cc1 | -72*
O=C(Nc1ccccc1N1CCCCC1)c1ccc(-c2ccc(Cl)cc2)o1 | 99
CCc1c(C)c(C#N)c2nc3ccccc3n2c1Cl | 105
O=C(CN1CCCC1)Nc1ccc(NC(=O)Nc2ccccc2)cc1 | -194*
CCN(CC)S(=O)(=O)c1cccc(C(=O)Oc2cccc(NC(=O)c3cccs3)c2)c1 | -66*
Cc1ccccc1NC(=O)C(=O)Nc1ccccc1C | -143*
CN(C)c1ccc(N=Nc2ccc(C(=O)O)cc2)cc1 | 64
Cc1cc2sc3ccc(C#CC4(O)CCCCC4)cc3c(=O)c2cc1C | 102
COc1ccc(NC(=O)Nc2ccc3oc(C)nc3c2)cc1 | -164*
Cc1ccc(NC(=O)COc2ccc(Br)cc2C)cc1 | -102*
Cc1ccc(OC(=O)c2cccc(S(=O)(=O)N3CCCC3)c2)c(-n2nc3ccccc3n2)c1 | -162*
O=C(Nc1nc2ccccc2s1)c1cccc(N2C(=O)CCC2=O)c1 | -82*
S=C(c1ccc(-c2ccc(Cl)cc2)o1)N1CCCCC1 | -150*
COc1cccc(NC(=O)C(=O)NCc2ccncc2)c1 | -100*
COC(=O)c1cccc(CSc2nnc(C)s2)c1 | -82*
COc1ccc(NC(=O)c2cccs2)c([N+](=O)[O-])c1 | -161*
c1ccc(N2OCC3Cn4c(nc5ccccc54)C32)cc1 (stereo unspecified) | -64*
CC1CC1C(=O)Nc1nc(-c2ccccc2)cs1 (stereo unspecified) | -122*
Cn1c(/C=C/c2ccc(Cl)cc2Cl)c([N+](=O)[O-])c(=O)n(C)c1=O | -204*
SMILES | aSyn 5UTR act
CSc1n[nH]c(-c2ccc(C(F)(F)F)cc2)n1 | -68*
Cc1cccc(-c2nnc(NC(=O)c3ccco3)s2)c1 | -124*
CSc1ccccc1NC(=O)c1cc(CC(C)C)on1 | -178*
CC1CCc2c(sc(NC(=O)CSc3ncn[nH]3)c2C#N)C1 (stereo unspecified) | 91
COc1cc2sc(NC(=O)c3ccco3)nc2cc1Cl | -189*
CN(C)/C=C(\C#N)C(=O)N/N=C/c1ccccc1 | -69*
Nc1nc(-c2ccc3ccccc3c2)cs1 | -193*
O=C(COc1ccccc1Cl)Nc1cccnc1 | -128*
COC(=O)c1nc(NC(=S)NC(=O)c2cccs2)sc1C | -80*
CN(C)Cc1c(-c2ccc(Cl)cc2)nc2ccccn12 | -151*
